Reference: PubChem BioAssay (EPA / NIEHS)
Activity calls are given as the source filed them. Rule for the calls: active = hit-call score of the fitted dose curve at least 0.9, where 1 is the maximum; inactive = score below 0.9.

Columns and labels:
Settings in all cases: mRNA level, 48 h; actives raise or lower the signal
[1] = read-out: Potassium channel subfamily K member 1 (KCNK1), KCNK1 (gene 3775); assay: LTEA_HepaRG_KCNK1: Life Technologies and Expression Analysis (LTEA) Assay for Potassium channel subfamily K member 1 (KCNK1) using HepaRG (AID 2283511)
How it was run: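 HepaRG, 48 h exposure, 8-pt half-log series top 100 uM, 0.5% DMSO vehicle, duplicates. Readout: KCNK1 transcript by qRT-PCR (Fluidigm array), housekeeping-normalized; bidirectional curve fit relative to DMSO baseline.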

[2] = read-out: Keratin 19 (KRT19), KRT19 (gene 3880); assay: LTEA_HepaRG_KRT19: Life Technologies and Expression Analysis (LTEA) Assay for Keratin 19 (KRT19) using HepaRG (AID 2283512)
How it was run: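 Differentiated human HepaRG cells, plated 48 h, were exposed in duplicate for 48 h in serum-free induction medium to eight half-log concentrations up to 100 uM in 0.5% DMSO. KRT19 mRNA was quantified by qRT-PCR, normalized to ACTB, GAPDH and POLR2A, and fitted bidirectionally versus DMSO.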

[3] = read-out: JUN Transcription Factor, JUN (gene 3725); assay: LTEA_HepaRG_JUN: Life Technologies and Expression Analysis (LTEA) Assay for JUN Transcription Factor using HepaRG (AID 2283513)
How it was run: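 Gene-expression endpoint: JUN mRNA (qRT-PCR, normalized to three reference genes) in HepaRG cultures treated 48 h with chemicals, duplicate wells, 100 uM maximum with half-log dilutions; bidirectional fitting relative to 0.5% DMSO.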

[4] = read-out: Lipase C (LIPC), LIPC (gene 3990); assay: LTEA_HepaRG_LIPC: Life Technologies and Expression Analysis (LTEA) Assay for Lipase C (LIPC) using HepaRG (AID 2283514)
How it was run: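 HepaRG, 48 h exposure, 8-pt half-log series from 100 uM in 0.5% DMSO, duplicates. Readout: LIPC mRNA by Fluidigm qRT-PCR, housekeeping-normalized (ACTB/GAPDH/POLR2A). Gain or loss fitted bidirectionally against DMSO baseline.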

[5] = read-out: Lipoprotein lipase (LPL), LPL (gene 4023); assay: LTEA_HepaRG_LPL: Life Technologies and Expression Analysis (LTEA) Assay for Lipoprotein lipase (LPL) using HepaRG (AID 2283515)
How it was run: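 HepaRG, 48 h exposure, 8-pt half-log dilutions from 100 uM, 0.5% DMSO vehicle, duplicates; qRT-PCR (Fluidigm array) of LPL mRNA vs housekeeping genes; bidirectional curve fit relative to DMSO baseline.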

[6] = read-out: MicroRNA 122 (MIR122), gene 406906; assay: LTEA_HepaRG_MIR122: Life Technologies and Expression Analysis (LTEA) Assay for MicroRNA 122 (MIR122) using HepaRG (AID 2283516); note: the transcript read is the microRNA miR-122
How it was run: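 Changes in transcript abundance, up or down relative to 0.5% DMSO vehicle, were scored after 48 h chemical treatment of HepaRG cells (maximum 100 uM). Quantification used TaqMan qRT-PCR normalized to housekeeping genes.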

[7] = read-out: matrix metalloproteinase-10 (MMP10), MMP10 (gene 4319); assay: LTEA_HepaRG_MMP10: Life Technologies and Expression Analysis (LTEA) Assay for matrix metalloproteinase-10 (MMP10) using HepaRG (AID 2283517)
How it was run: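 Transcript levels come from Fluidigm qRT-PCR normalized to three housekeeping genes, with curves fitted bidirectionally against 0.5% DMSO. Human HepaRG cells were dosed for 48 hours at concentrations up to 100 uM.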

MYC, MYC (gene 4609) = assay: LTEA_HepaRG_MYC: Life Technologies and Expression Analysis (LTEA) Assay for MYC using HepaRG (AID 2283518)
How it was run: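 Differentiated human HepaRG cells, plated 48 h then switched to serum-free induction medium, were exposed in duplicate for 48 h to 8-point half-log series up to 100 uM in 0.5% DMSO. MYC mRNA measured by qRT-PCR, normalized to ACTB/GAPDH/POLR2A.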

[8] = read-out: matrix metalloproteinase-3 (MMP3), MMP3 (gene 4314); assay: LTEA_HepaRG_MMP3: Life Technologies and Expression Analysis (LTEA) Assay for matrix metalloproteinase-3 (MMP3) using HepaRG (AID 2283519)
How it was run: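 qRT-PCR read-out of MMP3 mRNA (normalised to three housekeeping genes) in HepaRG liver cells after 48 h chemical exposure; 8-point half-log series, top 100 uM, 0.5% DMSO vehicle. Bidirectional curve fitting against DMSO baseline.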

[9] = read-out: Paternally Expressed 10 (PEG10), PEG10 (gene 23089); assay: LTEA_HepaRG_PEG10: Life Technologies and Expression Analysis (LTEA) Assay for Paternally Expressed 10 (PEG10) using HepaRG (AID 2283520)
How it was run: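 After 48 h exposure of differentiated HepaRG cells (0.5% DMSO vehicle, eight concentrations up to 100 uM, duplicates), PEG10 mRNA was measured by TaqMan qRT-PCR. Values were normalised to endogenous control genes and analysed bidirectionally against vehicle.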

[10] = read-out: Protein phosphatase 2A (PPP2R4), PTPA (gene 5524); assay: LTEA_HepaRG_PPP2R4: Life Technologies and Expression Analysis (LTEA) Assay for Protein phosphatase 2A (PPP2R4) using HepaRG (AID 2283522)
How it was run: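 Using HepaRG cultures maintained in 0.5% DMSO, chemicals are tested 48 h at up to 100 uM in duplicate. Induction or suppression of PPP2R4 mRNA, measured by qRT-PCR, is fitted bidirectionally against the vehicle baseline.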

[11] = read-out: Phosphatase and tensin (PTEN), PTEN (gene 5728); assay: LTEA_HepaRG_PTEN: Life Technologies and Expression Analysis (LTEA) Assay for Phosphatase and tensin (PTEN) using HepaRG (AID 2283523)
How it was run: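 HepaRG, 48 h exposure, 8-pt half-log series from 100 uM top, 0.5% DMSO vehicle, duplicates. Readout: Fluidigm qRT-PCR of PTEN transcript; housekeeping normalization (ACTB, GAPDH, POLR2A). Gain or loss fitted relative to DMSO baseline.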

[12] = read-out: solute carrier (SLC22A1), SLC22A1 (gene 6580); assay: LTEA_HepaRG_SLC22A1: Life Technologies and Expression Analysis (LTEA) Assay for solute carrier (SLC22A1) using HepaRG (AID 2283524)
How it was run: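 qRT-PCR readout (TaqMan, Fluidigm arrays) of SLC22A1 transcript, normalized to three housekeeping genes; bidirectional curve fit relative to 0.5% DMSO vehicle. Differentiated human HepaRG cells, 48 h chemical exposure, top concentration 100 uM, half-log steps, eight points.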

[13] = read-out: Pyruvate Dehydrogenase Kinase 4 (PDK4), PDK4 (gene 5166); assay: LTEA_HepaRG_PDK4: Life Technologies and Expression Analysis (LTEA) Assay for Pyruvate Dehydrogenase Kinase 4 (PDK4) using HepaRG (AID 2283525)
How it was run: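 HepaRG (human liver line), 48 h chemical exposure, 8-pt half-log CRC top 100 uM, 0.5% DMSO vehicle, duplicates. Readout: TaqMan qRT-PCR of PDK4 mRNA, housekeeping-normalized; gain/loss fit relative to DMSO baseline.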

[14] = read-out: NAD(P)H dehydrogenase [quinone] 1 (NQO1), NQO1 (gene 1728); assay: LTEA_HepaRG_NQO1: Life Technologies and Expression Analysis (LTEA) Assay for NAD(P)H dehydrogenase [quinone] 1 (NQO1) using HepaRG (AID 2283526)
How it was run: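 In this assay, gene expression is read by qRT-PCR after 48 h exposure of HepaRG cells to eight concentrations (max 100 uM, half-log) in 0.5% DMSO. Each chemical runs in duplicate, and activity is scored relative to vehicle.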

[15] = read-out: Nuclear factor erythroid 2-related factor 2 (Homo sapiens) (UniProt Q16236); assay: LTEA_HepaRG_NFE2L2: Life Technologies and Expression Analysis (LTEA) Assay for Nuclear factor erythroid 2-related factor 2 (NFE2L2) Transcription Factor using HepaRG (AID 2283527);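 note: TaqMan qRT-PCR transcript level normalised to ACTB GAPDH and POLR2A housekeeping genes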
How it was run: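 HepaRG, 48 h dosing, 8-pt half-log series from 100 uM in 0.5% DMSO, duplicates. Read-out: NFE2L2 mRNA by qRT-PCR (ACTB/GAPDH/POLR2A normalization). Bidirectional curve fit vs DMSO baseline.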

[16] = read-out: succinate dehydrogenase complex iron sulfur subunit B (SDHB), SDHB (gene 6390); assay: LTEA_HepaRG_SDHB: Life Technologies and Expression Analysis (LTEA) Assay for succinate dehydrogenase complex iron sulfur subunit B (SDHB) using HepaRG (AID 2283528)
How it was run: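 HepaRG, 48 h exposure, 8-pt half-log series from 100 uM in 0.5% DMSO, duplicates. Readout: SDHB mRNA by Fluidigm qRT-PCR vs housekeeping genes; bidirectional fit relative to DMSO.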

[17] = read-out: Signal transducer and activator of transcription 3 (Homo sapiens) (UniProt P40763); assay: LTEA_HepaRG_STAT3: Life Technologies and Expression Analysis (LTEA) Assay for Signal transducer and activator of transcription (STAT3) using HepaRG (AID 2283529)
How it was run: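 HepaRG, 48 h exposure, 8-pt half-log series (top 100 uM), 0.5% DMSO vehicle, duplicates. Readout: STAT3 transcript by Fluidigm qRT-PCR, housekeeping-normalized; bidirectional fit vs DMSO baseline.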

[18] = read-out: solute carrier (SLCO1B1), SLCO1B1 (gene 10599); assay: LTEA_HepaRG_SLCO1B1: Life Technologies and Expression Analysis (LTEA) Assay for solute carrier (SLCO1B1) using HepaRG (AID 2283530)
How it was run: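 Differentiated human HepaRG cells, plated 48 h, switched to serum-free induction medium and exposed in duplicate for 48 h to 8 half-log concentrations (top 100 uM) in 0.5% DMSO. SLCO1B1 mRNA by TaqMan qRT-PCR, normalized to ACTB/GAPDH/POLR2A.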

[19] = read-out: sulfotransferase 2A1 (SULT2A1), SULT2A1 (gene 6822); assay: LTEA_HepaRG_SULT2A1: Life Technologies and Expression Analysis (LTEA) Assay for sulfotransferase 2A1 (SULT2A1) using HepaRG (AID 2283531)
How it was run: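 Differentiated human HepaRG cells in serum-free induction medium were exposed for 48 h to eight half-log concentrations (top 100 uM, 0.5% DMSO). SULT2A1 mRNA was measured by qRT-PCR, normalized to ACTB, GAPDH and POLR2A, and fitted bidirectionally against DMSO.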

Measured: outcome

Sequence of Signal transducer and activator of transcription 3 (Homo sapiens) (P40763 whole entry, looked up): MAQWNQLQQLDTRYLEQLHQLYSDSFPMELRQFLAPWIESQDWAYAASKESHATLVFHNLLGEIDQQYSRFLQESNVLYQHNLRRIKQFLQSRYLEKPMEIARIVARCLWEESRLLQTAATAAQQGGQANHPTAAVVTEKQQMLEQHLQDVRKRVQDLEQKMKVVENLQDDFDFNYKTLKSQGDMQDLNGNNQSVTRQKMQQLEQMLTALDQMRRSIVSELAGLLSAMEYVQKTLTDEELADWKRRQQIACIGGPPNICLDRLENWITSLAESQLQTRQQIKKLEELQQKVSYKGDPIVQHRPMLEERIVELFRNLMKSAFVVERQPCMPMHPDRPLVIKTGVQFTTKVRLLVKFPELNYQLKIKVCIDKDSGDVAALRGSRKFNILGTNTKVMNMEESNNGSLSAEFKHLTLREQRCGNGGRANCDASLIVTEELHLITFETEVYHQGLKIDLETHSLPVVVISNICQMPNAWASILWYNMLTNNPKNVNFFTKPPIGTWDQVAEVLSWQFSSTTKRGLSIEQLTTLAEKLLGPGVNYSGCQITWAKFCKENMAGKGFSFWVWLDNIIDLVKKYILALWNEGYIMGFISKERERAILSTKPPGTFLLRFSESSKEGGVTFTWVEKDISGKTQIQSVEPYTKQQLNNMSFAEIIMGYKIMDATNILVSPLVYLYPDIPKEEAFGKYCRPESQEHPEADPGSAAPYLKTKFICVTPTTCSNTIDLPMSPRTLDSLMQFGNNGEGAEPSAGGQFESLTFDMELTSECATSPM
Sequence of Nuclear factor erythroid 2-related factor 2 (Homo sapiens) (Q16236 whole entry, looked up): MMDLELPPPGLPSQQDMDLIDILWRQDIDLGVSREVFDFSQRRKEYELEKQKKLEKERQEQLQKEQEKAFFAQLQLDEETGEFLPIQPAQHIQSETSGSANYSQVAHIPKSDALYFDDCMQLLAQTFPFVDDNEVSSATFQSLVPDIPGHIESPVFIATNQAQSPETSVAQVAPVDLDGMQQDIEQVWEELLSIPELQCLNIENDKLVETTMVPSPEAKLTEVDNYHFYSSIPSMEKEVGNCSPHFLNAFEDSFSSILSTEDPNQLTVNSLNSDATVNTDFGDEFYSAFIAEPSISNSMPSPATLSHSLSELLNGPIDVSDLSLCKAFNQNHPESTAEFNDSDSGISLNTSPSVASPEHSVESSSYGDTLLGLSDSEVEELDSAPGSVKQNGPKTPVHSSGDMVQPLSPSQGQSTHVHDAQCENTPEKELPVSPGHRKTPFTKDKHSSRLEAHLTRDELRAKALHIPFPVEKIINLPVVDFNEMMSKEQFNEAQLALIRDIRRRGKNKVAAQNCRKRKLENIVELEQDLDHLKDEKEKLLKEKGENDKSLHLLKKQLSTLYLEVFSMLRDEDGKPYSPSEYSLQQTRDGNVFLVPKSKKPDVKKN

CS(=O)(=O)OCCCCOS(C)(=O)=O
inactive: all assays above
